Only some compounds are listed: those with a hit (about 7.3% of all), similar ones and a draw of the others.
FLuc counter: qHTS profiling assay for firefly luciferase inhibitor/activator using purifed enzyme and Km concentrations of substrates (counterscreen for miR-21 project) | Luciferin 4-monooxygenase (Photinus pyralis), P08659 | purified FLuc, Km substrates, luminescence inhibition | Potency, µM (highest dose often 57.5 µM), usual class: inhibitors | 360,000 tested, 6.9% active | AID 588342, 2011; note: nearly all actives have a fitted effect of over 55% in size
Target sequence (P08659 whole entry, looked up): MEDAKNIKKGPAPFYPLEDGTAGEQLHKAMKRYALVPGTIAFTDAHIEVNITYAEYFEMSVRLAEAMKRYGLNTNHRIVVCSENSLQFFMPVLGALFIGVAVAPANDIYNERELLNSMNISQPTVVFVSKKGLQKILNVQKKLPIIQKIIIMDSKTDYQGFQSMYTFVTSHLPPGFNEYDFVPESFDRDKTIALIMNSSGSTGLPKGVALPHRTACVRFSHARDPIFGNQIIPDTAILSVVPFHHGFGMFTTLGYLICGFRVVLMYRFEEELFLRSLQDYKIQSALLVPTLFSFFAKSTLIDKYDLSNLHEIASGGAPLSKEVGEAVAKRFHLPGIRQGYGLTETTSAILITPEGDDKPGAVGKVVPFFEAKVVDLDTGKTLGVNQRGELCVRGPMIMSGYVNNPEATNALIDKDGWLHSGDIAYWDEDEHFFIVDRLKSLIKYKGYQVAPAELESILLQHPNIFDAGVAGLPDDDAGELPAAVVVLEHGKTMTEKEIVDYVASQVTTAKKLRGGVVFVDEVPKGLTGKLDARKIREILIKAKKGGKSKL
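Purified P. pyralis luciferase (10nM final) with 10uM D-luciferin and 10uM ATP (Km levels) in 50mM Tris acetate pH 7.5, 10mM Mg acetate, 0.01% Tween-20, 0.05% BSA; qHTS 6-point titration, ~60 µM downward; luminescence read.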
Rab9 promoter act: qHTS Assay for Rab9 Promoter Activators; Huh7 Rab9 promoter-luciferase reporter, luminescence, 24 h; Potency, µM (series often up to 9.22 µM), most hits filed as activators; 320,000 tested, 2.8% active; AID 485297, 2010; note: nearly all actives have a fitted effect of over 60% in size
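Promoter activation is measured as luciferase luminescence in Huh7 cells stably transfected with a Rab9 promoter–luciferase construct, following 24 h compound exposure at 37 °C and 10 min reagent incubation at ambient temperature.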
KinaseGlo FLuc: Counterscreen for Luciferase (Kinase-Glo TM) Inhibition; Luciferin 4-monooxygenase (Photuris pensylvanica), Q27757; Kinase-Glo luciferase, ATP luminescence, 8 min; 200,000 tested, 0.28% active; AID 1379, 2008; Potency, µM (titrated, usually from 38.3 µM), usual class: inhibitors; note: nearly all actives have a fitted effect of over 60% in size
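Compound is pinned into ATP-containing buffer (10 uM ATP, imidazole pH 7.2, 7 mM MgCl2). Kinase-Glo luciferase reagent is then added. Light output is recorded following an 8-min room-temperature incubation.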
NPC1 promoter act: qHTS Assay for NPC1 Promoter Activators | Huh7 NPC1 promoter luciferase reporter, 24 h | Potency, µM (titrated, usually from 9.22 µM), most hits filed as activators | 320,000 tested, 2.4% active; note: nearly all actives have a fitted effect of over 60% in size
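Cells: Huh7 expressing luciferase under the NPC1 promoter, 1500/well. Seeded 2 h, compound added, incubated 24 h at 37 °C. Luciferase reagent, 10 min ambient, then luminescence.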
SMN2 splice up: qHTS Assay for Enhancers of SMN2 Splice Variant Expression; HEK293 SMN2-luciferase splicing reporter, luminescence, 30-36 h; Potency, µM (highest dose often 46.1 µM), usual class: activators; 210,000 tested, 2.8% active; note: nearly all actives have a fitted effect of over 55% in size
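HEK293 cells carry an SMN2 […]–luciferase reporter in which exon 7 inclusion puts luciferase in frame. Cells were plated 10-12 h before compound addition, then incubated 30-36 h at 37C. ONE-Glo luminescence was read; sodium butyrate at 4.5 mM final served as control.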
A number is an active result; [ ] = dose if it differs, or a comment. Calls come from the whole dose curve; as a rule, active = well fitted curve in the direction sought with a large enough effect; inconclusive = small, poorly fitted or top-dose-only effect, or another doubt; inactive = no such curve, though single readings can be large; an effect the other way counts as inactive or inconclusive.

Results for COc1ccc(NC(=O)COc2ccc(S(=O)(=O)NC3CCCCC3)cc2)cc1OC ?
FLuc counter: inactive; SMN2 splice up: inactive

What do the screens show for `CCCCNC(=O)CN1C(=O)c2cccc(N)c2C1=O`?
FLuc counter: inactive; Rab9 promoter act: inactive; KinaseGlo FLuc: inactive; NPC1 promoter act: inactive; SMN2 splice up: inactive

Results for CCC1c2ccc(C)n2CCN1C(=O)Nc1ccccc1C(=O)OC (configuration not stated) ?
FLuc counter: inactive; Rab9 promoter act: inactive; KinaseGlo FLuc: inactive; NPC1 promoter act: inactive; SMN2 splice up: inactive

What do the screens show for `O=C(Nc1ccc(N2CCOCC2)c(Cl)c1)c1ccc([N+](=O)[O-])o1`?
FLuc counter: 12µM; Rab9 promoter act: inconclusive; KinaseGlo FLuc: inactive; NPC1 promoter act: inactive; SMN2 splice up: inconclusive

Results for CCN(CC)c1nc2ccccc2[nH]1 ?
FLuc counter: inactive; Rab9 promoter act: inactive; KinaseGlo FLuc: inactive; NPC1 promoter act: inactive; SMN2 splice up: inactive

Results for Cc1ccccc1NC(=O)CCc1c(C)nn(-c2ccc(N3CCCCC3)nn2)c1C ?
FLuc counter: inconclusive; Rab9 promoter act: inactive; NPC1 promoter act: inactive

How did Cc1cccc2nc(C(=O)Nc3cccc(C(=O)NC4CC4)c3)cn12 do in these assays?
FLuc counter: 2.4µM; Rab9 promoter act: 3.2µM; NPC1 promoter act: inconclusive

What do the screens show for `COC(=O)c1ccc(COc2ccc(C=O)cc2OC)o1`?
FLuc counter: inconclusive; Rab9 promoter act: inactive; KinaseGlo FLuc: inactive; NPC1 promoter act: inactive

Results for CCC(=O)c1ccc(N2CCN(S(=O)(=O)c3ccccc3)CC2)c(F)c1 ?
FLuc counter: inactive; Rab9 promoter act: inactive; KinaseGlo FLuc: inactive; NPC1 promoter act: inactive

Results for N/C(=N\OC(=O)CCC1CCCC1)c1ccncc1 ?
FLuc counter: 13µM; Rab9 promoter act: inactive[1.84 µM]; KinaseGlo FLuc: inactive; NPC1 promoter act: inactive; SMN2 splice up: inactive

Results for Cc1noc(C)c1COC(=O)c1cc(C)n(-c2ccccc2)c1C ?
FLuc counter: 15µM; Rab9 promoter act: inconclusive; KinaseGlo FLuc: inactive; NPC1 promoter act: inactive; SMN2 splice up: inactive

Results for COc1cc(C(=O)Nc2cc(C)c(OCC(=O)N3CCOCC3)c(C)c2)cc(OC)c1OC ?
FLuc counter: inactive; Rab9 promoter act: inactive; KinaseGlo FLuc: inactive; NPC1 promoter act: inactive

What do the screens show for `Cn1c(=O)[nH]c(=O)c2c1nc(N1CCOCC1)n2Cc1ccccc1`?
FLuc counter: inactive; SMN2 splice up: inactive

Results for O=C(CC(=O)c1ccccc1)Nc1ccccn1 ?
FLuc counter: 11µM; Rab9 promoter act: 1.8µM; NPC1 promoter act: 2.5µM

What do the screens show for `N/C(=N\OC(=O)c1cccc(Cl)c1)c1ccccn1`?
FLuc counter: 0.601µM; Rab9 promoter act: 3.16µM; KinaseGlo FLuc: inactive; NPC1 promoter act: 3.16µM; SMN2 splice up: 14.1µM

How did COc1ccc(OC)c(S(=O)(=O)NCC(c2ccc(N(C)C)cc2)N2CCOCC2)c1 (configuration not stated) do in these assays?
FLuc counter: inactive

How did COc1ccc(-c2onc(C)c2C)cc1S(=O)(=O)NCc1ccco1 do in these assays?
FLuc counter: inactive

Results for Cc1ccc2nc(-c3ccc(NS(=O)(=O)c4c(C)n(C)c(=O)n(C)c4=O)cc3)sc2c1 ?
FLuc counter: 1.9µM; Rab9 promoter act: 2.82µM; NPC1 promoter act: 3.16µM

How did CN(C)/C=N/c1nc(-c2ccc3c(c2)OCO3)cs1 do in these assays?
FLuc counter: 17µM; Rab9 promoter act: 3.5µM; KinaseGlo FLuc: inconclusive; NPC1 promoter act: 4µM; SMN2 splice up: 14µM

How did Cc1ccc(/C=N/NC(=O)c2ccc3c(c2)OCCO3)s1 do in these assays?
FLuc counter: 3.4µM; Rab9 promoter act: inconclusive; NPC1 promoter act: inconclusive

How did CCC(=O)Nc1ccccc1-c1nc2ccccc2n(C(CC)C(=O)Nc2cccc(C(C)=O)c2)c1=O (configuration not stated) do in these assays?
FLuc counter: inactive
